# High-throughput results deposited in PubChem by National Center for Advancing Translational Sciences (NCATS).
# GLP-1R agonist – activates the human GLP-1 receptor; HEK293 GLP-1R CRE-luciferase, luminescence, 4-6 h; cells express a hypersensitive GLP-1R form; Potency, µM (top dose mostly 45.6 µM), usual class: activators; 380,000 tested, 0.007% active; P43220
# Target sequence (P43220 whole entry, looked up): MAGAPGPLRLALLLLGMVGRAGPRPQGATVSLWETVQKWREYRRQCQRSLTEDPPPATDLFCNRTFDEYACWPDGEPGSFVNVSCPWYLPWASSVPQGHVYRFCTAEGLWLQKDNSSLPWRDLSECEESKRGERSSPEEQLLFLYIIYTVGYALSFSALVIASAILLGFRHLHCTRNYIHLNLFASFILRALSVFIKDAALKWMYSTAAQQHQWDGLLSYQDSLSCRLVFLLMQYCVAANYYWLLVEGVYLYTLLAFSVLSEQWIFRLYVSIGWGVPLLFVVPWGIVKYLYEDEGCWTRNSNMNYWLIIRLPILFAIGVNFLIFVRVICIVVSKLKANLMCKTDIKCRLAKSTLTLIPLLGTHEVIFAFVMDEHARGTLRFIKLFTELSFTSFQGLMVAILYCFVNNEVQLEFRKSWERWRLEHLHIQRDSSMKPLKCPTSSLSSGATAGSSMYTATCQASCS
# GLP-1R inv ag – inverse agonists of human GLP-1 receptor; AID 624417; P43220; 410,000 tested, 1.6% active; Potency, µM (highest dose often 38.3 µM), hits mostly inhibitors; HEK293 GLP-1R CRE-luciferase, luminescence, 24 h; GLP-1R form is constitutively active; note: nearly all actives have a fitted effect of over 55% in size
#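 Using stably transfected HEK293 (constitutively active GLP-1R, cAMP-luciferase reporter), compounds were incubated 24 hr and luciferase measured by luminescence.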
# HEK293 tox – cytotoxicity counter-screen for GLP-1 receptor inverse agonists; AID 624418; HEK293 cAMP-luciferase reporter cells, luminescence, 24 h; Potency, µM (top dose mostly 38.3 µM), most hits filed as inhibitors; 410,000 tested, 0.13% active;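 note: loss of luciferase light is scored as toxicity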
#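 Step one: seed cells (200 cells/uL, DMEM with 10% Nu serum, 1% pen-strep). Step two: 12-hour incubation at 37 deg C. Step three: pin 23 nL compound, incubate 24 hr. Step four: add luciferase reagent, read luminescence 12 min later.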
# CCT chaperon mod – cytosolic chaperonin activity modulation; purified chaperonin ATPase assay, HTRF ADP detection, 30 min; activity change, % (concentration not given with the values), hits read low; 360,000 tested, 0.3% active; AID 651819; in the data active = activity change below about -30%
#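 ATPase activity: ADP formed was measured by HTRF Transcreener (665/615 nm ratio) after 30 min at 37 deg C with 10 uM ATP. Compounds screened at one 76 uM concentration against 40 or 20 nM TRiC in Tris pH 7.4/KCl/MgCl2/DTT buffer.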
# MmCpn inh – inhibitors of Methanococcus maripaludis chaperonin TRiC (MmCpn); 330,000 tested, 0.031% active; purified Mm-Cpn ATPase, ADP Transcreener TR-FRET; AID 504842; Potency, µM (highest dose often 76.9 µM), most hits filed as inhibitors; note: nearly all actives have a fitted effect of over 80% in size
#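 ATPase read-out: TR-FRET ADP immunoassay (anti-ADP Eu cryptate vs ADP-d2), ex 320 nm, em 590/665 nm; signal drops as ADP forms. Enzyme 25 nM, ATP 10 uM, 30 min at 37°C after 10 min compound preincubation.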
# uPA surface inh – inhibitors of cell surface uPA generation; cell surface uPA generation assay, qHTS; Potency, µM (titrated, usually from 38.3 µM), hits mostly inhibitors; 330,000 tested, 0.31% active; AID 540303; active = well fitted inhibition curve with a large enough effect; inconclusive = small, poorly fitted or top-dose-only effect; inactive = no such curve, though single readings can be large or run the other way; tested in mouse RAW 264.7 cells; note: nearly all actives have a fitted effect of over 55% in size
# Numbers stand for hits; - = inactive; ? = inconclusive; . = no result shown. Only some compounds are listed: those with a hit (about 2.2% of all), similar ones and a draw of the others. Unless noted, calls come from the whole dose curve; as a rule, active = well fitted curve in the direction sought with a large enough effect; inconclusive = small, poorly fitted or top-dose-only effect, or another doubt; inactive = no such curve, though single readings can be large; an effect the other way counts as inactive or inconclusive.
SMILES,GLP-1R agonist,GLP-1R inv ag,HEK293 tox,CCT chaperon mod,MmCpn inh,uPA surface inh
Cc1cccc(-c2cccc(NC(=O)C3CCCN(C(=O)c4csc(C)n4)C3)c2)c1 (stereo not drawn),-,5µM,-,-,-,?
Fc1ccc(C(c2ccc(F)cc2)N2CCN(CC=Cc3ccccc3)CC2)cc1,-,.,.,.,.,.
O=C(Nc1ccccc1C(=O)N/N=C/c1ccc(O)cc1)c1ccccc1,-,-,-,-,-,7.08µM
O=C(NC12CC3CC(CC(C3)C1)C2)N1CCN(c2nc(-c3ccccc3)cs2)CC1,-,3.2µM,-,-,-,-
Cc1ccc(C(=O)NCC(c2ccco2)S(=O)(=O)c2ccc(Cl)cc2)cc1C (stereo not drawn),.,-,-,.,.,.
O=C(CNC(=O)c1ccccc1Cl)OCc1cc(=O)n2ccsc2n1,.,-,-,.,.,.
COC(=O)c1ccc(NC(=O)CC2C(=O)N(c3ccc(C)cc3)C(=O)N2Cc2ccc(OC)cc2)cc1 (stereo not drawn),.,-,-,.,.,.
c1cnc2cc3c(cc2n1)[C@@H]1CNC[C@@H]3C1,-,.,.,.,.,.
CCOC(=O)c1c(NC(=O)c2cc(=O)c3ccc(C)cc3o2)sc(C)c1C,.,-,-,.,.,.
CCNC(=O)c1c(C)oc2ncn(C)c(=O)c12,.,?,-,.,.,.
CC1CCCCC1NCC#CCOc1ccc(Cl)cc1 (stereo not drawn),-,11µM,-,-,-,-
Cc1ccc(C)c(Cn2c(=O)n(Cc3ccccc3)c(=O)c3c(C)c(C)sc32)c1,.,-,-,.,.,.
Cc1nn(-c2ccccc2)c2c1N(CCCC(=O)NC(C)c1ccccc1)C(=O)CS2 (stereo not drawn),.,?,-,.,.,.
CCC(=O)N1CCc2cc(Br)cc(S(=O)(=O)CCC(=O)NCc3ccccc3)c21,.,-,-,.,.,.
CCC(=O)N1CCc2cc(S(=O)(=O)CCC(=O)NCc3ccc(F)cc3)ccc21,-,?,-,.,.,.
Cc1cc(=O)c2cc(C(=O)Nc3ccc(C)c(C)c3)ccc2[nH]1,.,-,-,.,.,.
CCCOc1ccc(CCc2n[nH]c(=S)n2-c2ccccc2)cc1,-,-,?,-,-,-
CCN(Cc1ccccc1)C(=O)c1ccc(CS(=O)c2ccccc2C)o1 (stereo not drawn),-,10µM,-,-,-,-
O=C(CSc1nccn1Cc1ccco1)Nc1cc(C(F)(F)F)ccc1Cl,.,?,-,.,.,.
COc1ccccc1NC(=O)C1(c2ccccc2)CCCC1,-,4µM,-,-,-,-
COc1ccc(N(C)C(=O)c2ccc3nc(-c4ccccc4)c(-c4ccccc4)nc3c2)cc1,-,6.3µM,-,-,-,-
CCCCn1c(N)c(N(CC(C)C)C(=O)c2cccc(S(=O)(=O)N3CCCCCC3)c2)c(=O)[nH]c1=O,-,-,-,-81,-,-
CC1=C(CO)C(=O)OC([C@@H](C)C2CC[C@H]3C4C[C@H]5O[C@]56[C@@H](O)C=CC(=O)[C@]6(C)C4CC[C@]23C)C1 (stereo partly drawn),-,-,13µM,-,-,?
N#Cc1nc(Cc2cccc3ccccc23)oc1N1CCCCC1,-,10µM,-,-,-,-
CC(=O)c1nc2ccccc2n1CCc1ccccc1,-,?,-,-,-,-
SMILES,GLP-1R agonist,GLP-1R inv ag,HEK293 tox,CCT chaperon mod,MmCpn inh,uPA surface inh
CCOC(=O)c1ccccc1Nc1cn(C(C)=O)c2ccccc12,-,-,-,-,-,-
O=C(CN1CCCN(S(=O)(=O)c2ccc(F)cc2)CC1)Nc1cccc(F)c1,-,?,-,-,-,-
CCOc1cc(CNCCSc2nnnn2C)cc(Br)c1OCc1ccccc1,-,5.6µM,-,-,-,-
COc1ccc(N2CCN(C(=O)NC34CC5CC(CC(C5)C3)C4)CC2)cc1,-,7.9µM,-,-,-,-
CC(=Nc1ccc(C)cc1)c1sc2ccccc2c1O,-,13µM,-,-,-,-
CC(CCc1ccccc1)NC(=O)CNc1cccc([N+](=O)[O-])c1 (stereo not drawn),-,10µM,-,-,-,-
O=C(CNc1cccc(S(=O)(=O)N2CCCC2)c1)Nc1cccc(F)c1,-,?,-,-,-,-
Cc1cc(S(=O)(=O)Nc2ccc(-c3ccc(N4CCCCC4)nn3)cc2)c(C)cc1Cl,.,7.1µM,-,.,.,.
COc1ccc(-c2nc3ccccc3c(C(=O)Nc3ccc(S(=O)(=O)Nc4cc(C)on4)cc3)c2C)cc1,-,5µM,-,-,-,-
CCCCNCC1C(Oc2ccc(Cl)cc2)C(=O)N1c1ccccc1C (stereo not drawn),-,10µM,?,-,-,-
CCCCN(CC)CCCNC(=O)c1cn(CC)c2ccc(S(=O)(=O)N3CCc4ccccc4C3)cc2c1=O,-,?,-,-,-,.
O=C1Nc2cc(C(=O)NCCCN3CCCC3)ccc2S/C1=C\c1ccccc1,-,10µM,-,-,-,-
COc1cccc(/C=N/Nc2nnc(C)n2N)c1O,-,10µM,?,-,-,-
CCOc1ccc(CCNc2ncnc3onc(-c4ccc(Cl)cc4)c23)cc1,.,-,-,.,.,.
